# An excerpt weighted towards active compounds, which were near 19% of everything screened.
# TDP1 cell noCPT: qHTS for Inhibitors of human tyrosyl-DNA phosphodiesterase 1 (TDP1): qHTS in cells in absence of CPT. actives 15% (n = 420,000). AID 686978, 2013. DT40 Tdp1-/- hTDP1 cells, no CPT, ATP luminescence, 48 h. Potency, µM (titrated, usually from 46.2 µM), for the others: at the highest dose activity change, negative = growth inhibition, hits mostly inhibitors; further: potency means the concentration at half of the fitted maximal effect; nearly all actives have a fitted effect of over 55% in size
#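 Growth of hTDP1-complemented DT40 Tdp1-knockout cells is measured by ATP luminescence after at least 48 hr compound exposure at 37 °C, with DMSO substituting for the 20 nM CPT used in the parallel screen.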
# HT1080NT lethal: kills 2HG-producing HT-1080-NT fibrosarcoma cells; actives 1.6% (n = 360,000); HT-1080-NT fibrosarcoma viability, CellTiter-Glo ATP luminescence, 48 h; Potency, µM (highest dose often 46.1 µM), inactives show top-dose activity, negative = less viability, usual class: cytotoxic; AID 686970;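 further: NT is the 2HG producing partner of a matched IDH1 knockdown line; potency means the concentration at half of the fitted maximal effect; 0% = DMSO-treated cells and -100% = media-only wells without cells; nearly all actives have a fitted effect of over 55% in size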
#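 Read-out is CellTiter-Glo luminescence after 10 minutes at room temperature, following 48 hours' compound treatment of HT-1080-NT cells (750 cells/well, RPMI, 5% FBS, 37 degrees C).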
# HT1080 IDH1KD tx: kills HT-1080 cells with IDH1 knockdown. AID 686971. HT-1080 IDH1 knockdown viability, ATP luminescence, 48 h. actives 2% (n = 360,000). Potency, µM (doses to about 46.1 µM), inactives show top-dose activity, negative = toxicity, hits mostly cytotoxic;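 further: potency means the concentration at half of the fitted maximal effect; 0% = DMSO wells and -100% = cell-free medium wells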
#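 HT-1080-IDH1KD cells (IDH1 knocked down), 750/well in RPMI with 5% FBS, treated with compound 48 h at 37 degrees C. Viability by CellTiter-Glo luminescence, normalised to DMSO and no-cell wells; concentration-response curves classed.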
# IL-1B inflam inh: inhibitors of inflammasome signaling (IL-1 beta secretion). activity change, % at 57.5 µM. actives 4.7% (n = 360,000). THP-1 LPS/ATP IL-1B secretion, AlphaLISA, 16 h; active compounds read low. AID 743279; in the data active means activity change below about -50%; inconclusive means mostly about -30% to -49%
#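 Secreted IL-1B measured by AlphaLISA bead assay after 16 h compound exposure of THP-1 cells; compounds (final up to 57.5 uM) added 1 h before LPS (250 ng/mL) and ATP (1.25 mM) stimulation; lower signal means less secretion.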
# TDP1 cell CPT: DT40-hTDP1 cell growth loss with CPT | actives 12% (n = 420,000) | Potency, µM (titrated, usually from 46.2 µM), without a hit: at the top dose activity change, negative = growth inhibition, actives largely listed as inhibitors | chicken DT40 Tdp1-/-;hTDP1 cells + 20 nM CPT, ATP luminescence, 48 h; further: potency means the concentration at half of the fitted maximal effect; nearly all actives have a fitted effect of over 55% in size
#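 Cell growth measured by CellTiter-Glo luminescence after a minimum 48 h, 37 C compound exposure with 20 nM CPT in Tdp1-knockout DT40 cells stably expressing hTDP1, seeded 400/well; qHTS titration format.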
# Starred values were filed as active, the others as inactive; i = inactive; ? = inconclusive; . = no result shown; ! = a repeat was not active. Unless noted, the call rests on the fitted dose curve; in most records, active means well fitted curve in the direction sought with a large enough effect; inconclusive means small, poorly fitted or top-dose-only effect, or another doubt; inactive means no such curve, though single readings can be large; an effect the other way counts as inactive or inconclusive. Unless noted, on the % scale 0 is the no-effect control and ±100 the full control effect.
SMILES,TDP1 cell noCPT,HT1080NT lethal,HT1080 IDH1KD tx,IL-1B inflam inh,TDP1 cell CPT
CCOC(=O)C[n+]1c(C)sc2ccc(OC)cc21,8.2µM*,?,?,-27.5,8.2µM*
CC(C)(O)P(C)(=O)c1ccccc1 (centres undefined),-7.8%,0.2%,-1.2%,1.1,-12.6%
Nc1nc(CCl)nc(N(c2ccccc2)c2ccccc2)n1,?,?,2.91µM*,-101.5*,?
Cn1cnnc1Sc1ccc(C(=O)NCCC23CC4CC(CC(C4)C2)C3)cc1[N+](=O)[O-],?,?,?,9.0,10.3µM*
O=C(O)c1ccccc1SC1CC(=O)N(c2cccc3ccccc23)C1=O (centres undefined),2.59µM*,-22.3%,-6.1%,-5.6,1.84µM*
Cc1nn(Cc2ccccc2Cl)c2sc(C(=O)Nc3ccccc3N3CCOCC3)cc12,?,6.4%,0.8%,0.0,10.3µM*
Cc1cc(C)c(O)c(-c2cc(C(=O)Nc3ccc(S(=O)(=O)N4CCOCC4)cc3)[nH]n2)c1,16.4µM*,20.6µM*,?,-86.2*,16.4µM*
CC(=O)Oc1ccc(C(=O)Nc2cc(NC(=O)c3ccc(OC(C)=O)cc3)cc(C(=O)NC(C)(C)C)c2)cc1,25.9µM*,-24.4%,-26.0%,-63.7*,20.6µM*
COc1ccccc1NC(=O)c1cc2c(CO)cnc(C)c2oc1=Nc1ccc(OC)c(OC)c1,?,-11.0%,-16.2%,35.9,9.2µM*
COc1ccc(OC)c(NS(=O)(=O)c2ccc(NC(=O)C3COc4ccccc4O3)cc2)c1 (centres undefined),18.4µM*,?,?,-68.3*,14.6µM*
Cn1c(=O)c2c(nc(NCCCN3CCOCC3)n2Cc2ccc(Cl)cc2)n(C)c1=O,-22.3%,1.9%,-14.1%,-24.7,-1.4%
COC(=O)C[C@@H]1CC[C@@H](NC(=O)Nc2cc(F)ccc2F)[C@@H](CO)O1,-5.0%,14.0%,10.3%,-12.3,-16.5%
Cc1ccc(-c2cc(-c3ccc(F)cc3)nc(N)c2C#N)o1,18.4µM*,-3.1%,-6.2%,-14.2,?
CCOC(=O)[C@]12CCC=C1N(CCC1=CCCCC1)C(=O)[C@H](CC(=O)N1CCN(C(=O)C3CC3)CC1)C2,-19.5%,11.4%,16.9%,3.4,-29.5%
COC(=O)c1ccccc1-c1ccc(/C=N/Nc2nc(N3CCCC3)nc(N3CCCC3)n2)o1,23.1µM*,?,?,-90.7*,?
c1ccc2[nH]c(CSc3nc4ccccc4s3)nc2c1,14.6µM*,-13.2%,-18.1%,24.4,?
O=c1cc(-c2ccccc2)oc2cc(O)c(O)c(O)c12,29.9µM*,-14.3%,-9.3%,1.3,16.8µM*!
CCNC(=O)C1(C)CCCN(C(=O)/C=C/c2ccccc2)C1 (centres undefined),-0.9%,?,21.4%,1.1,2.6%
CC(=O)N1CCN(Cc2nc3cc(NC(=O)NC4CCCCC4)ccc3n2C)CC1,-0.5%,0.7%,-1.7%,17.9,9.2%
CC(C)CN(CC(C)C)CC(O)COc1ccccc1Br (centres undefined),14.6µM*,?,?,-11.3,?
COC(=O)C[C@H]1c2cc(C(F)(F)F)ccc2S(=O)(=O)N1Cc1ccccc1OC,?,-1.1%,-1.0%,4.5,?
CCn1c(CNC(=O)COc2ccc(C(C)C)cc2)nnc1SCC(=O)Nc1ccccc1C(C)C,16.4µM*,?,?,-19.9,16.4µM*
CC(C)(C)OC(=O)N1CCc2onc(-c3ccc(Cl)cc3)c2C1=O,?,-3.6%,-3.3%,-2.4,?
COc1ccc(OCC(=O)NNC(=O)c2cccc(O)c2)cc1,-4.5%,11.2%,0.8%,23.9,1.6%
COc1ccc(Cl)cc1NC(=O)c1c(NCc2ccc(C)o2)sc2c1CCCC2,20.6µM*,.,.,.,?
SMILES,TDP1 cell noCPT,HT1080NT lethal,HT1080 IDH1KD tx,IL-1B inflam inh,TDP1 cell CPT
O=C1NC[C@H](Cc2ccccc2)N(C[C@@H]2CCCN2C[C@H](Cc2ccccc2)N2C[C@H](Cc3ccccc3)N(CC3CCCCC3)C(=O)C2=O)C1=O,23.1µM*,?,?,-76.6*,16.4µM*
CCOC(=O)[C@]12CCC=C1N(CCC1=CCCCC1)C(=O)[C@H](CC(=O)N1CCCC1)C2,?,18.3%,9.1%,25.5,23.1µM*
CCOc1ccc(CCNc2nc3c(c(=O)n(C)c(=O)n3C)n2CC)cc1OCC,14.1µM*,-1.2%,6.1%,1.6,15.8µM*
O=C(c1ccco1)N1CCN(Cc2nc3cc(Cl)ccc3c(=O)[nH]2)CC1,-26.0%,-29.5%,?,0.3,-11.7%
O=C(C[n+]1ccc2ccccc2c1)c1ccccc1,-6.3%,15.2%,-22.2%,31.4,4.3%
Cc1c(C(=O)N(C)C)sc(NC(=O)c2cccc([N+](=O)[O-])c2)c1C#N,-26.7%,6.7%,0.0%,13.1,-18.0%
CC1C(=O)N(Cc2cn(CCC3OCCCO3)nn2)CCS(=O)(=O)N1Cc1ccc(-c2ccc(Cl)c(Cl)c2)cc1 (centres undefined),3.66µM*,?,20.6µM*,-19.7,4.11µM*
Cc1ccc(S(=O)(=O)c2nc(Nc3ccccc3)sc2Cl)cc1,?,-12.2%,-14.1%,0.0,?
COc1cccc2sc(Nc3nc(-c4ccncc4)cs3)nc12,2.91µM*,2.31µM*,2.31µM*,39.6,4.61µM*
CN(C)C(=O)CNc1ccn2nc(-c3cccc(Cl)c3)cc2n1,18.4µM*,-0.7%,-18.5%,20.2,23.1µM*
CCOC(=O)N1CCN(C(=O)c2cnn3c(C(F)F)cc(-c4ccc(C)cc4)nc23)CC1,?,0.9%,3.6%,-25.2,?
O=C(Cn1cc(SCc2ccc(F)cc2)c2ccccc21)N1CCCCC1,16.4µM*,.,.,.,16.4µM*
S=C(Nc1ccc(Br)cc1)N1CCn2cccc2C1c1cccnc1 (centres undefined),?,-4.5%,-25.8%,-64.9*,?
Cc1cc(C(=O)Nc2nc3c(s2)CCCC3)cs1,?,6.31µM*,?,?,?
O=S(=O)(c1ccc2c(c1)OCCCO2)N1CCNCC1,-14.5%,2.3%,-0.8%,1.0,10.0%
O=C(NC(=S)Nc1ccccc1Br)c1ccc2c(c1)OCO2,3.1%,6.5%,2.2%,11.7,18.7%
NC(CCC(=O)NC(CCSC(CC(=O)O)C(=O)O)C(=O)NCC(=O)O)C(=O)O (centres undefined),-3.7%,.,.,.,-7.1%
O=C1c2ccccc2C(Nc2ccc3nc(-c4cccnc4)[nH]c3c2)N1Cc1ccco1 (centres undefined),7.31µM*,0.6%,1.8%,0.0,9.2µM*
CN(C)C(=O)c1ccc2c(c1)N(CC(=O)NCc1ccc(F)cc1)C(=O)C1CCCCN21 (centres undefined),-26.2%,.,.,.,-23.4%
CCCCn1c(N)c(N(Cc2ccccc2OC)C(=O)CN2C(=O)NC(C)(c3ccccc3)C2=O)c(=O)[nH]c1=O (centres undefined),-0.4%,12.5%,12.8%,-11.2,1.1%
O=C(C[N+]1(CCc2ccccc2)CCOCC1)c1cccc([N+](=O)[O-])c1,-20.4%,.,.,.,-4.3%
O=S(=O)(c1ccccc1)N1CCN(C(=S)NC2CCCC2)CC1,-13.4%,-4.2%,0.0%,i,-3.1%

# Screening results: PubChem, National Center for Advancing Translational Sciences (NCATS)
